# Results published in the supplement of paper PMC8728848.
# About 410 targets per protein were measured; listed, in parts, are those with the strongest signals and a random draw of the rest.
# B1: Neuropilin-1 (Rattus norvegicus), Q9QWJ9 (protein)
# chain: MERGLPLLCATLALALALAGAFRSDKCGGTIKIENPGYLTSPGYPHSYHPSEKCEWLIQAPEPYQRIMINFNPHFDLEDRDCKYDYVEVIDGENEGGRLWGKFCGKIAPSPVVSSGPFLFIKFVSDYETHGAGFSIRYEIFKRGPECSQNYTAPTGVIKSPGFPEKYPNSLECTYIIFAPKMSEIILEFESFDLEQDSNPPGGVFCRYDRLEIWDGFPEVGPHIGRYCGQKTPGRIRSSSGILSMVFYTDSAIAKEGFSANYSVLQSSISEDFKCMEALGMESGEIHSDQITASSQYGTNWSVERSRLNYPENGWTPGEDSYREWIQVDLGLLRFVTAVGTQGAISKETKKKYYVKTYRVDISSNGEDWITLKEGNKAIIFQGNTNPTDVVFGVFPKPLITRFVRIKPASWETGISMRFEVYGCKITDYPCSGMLGMVSGLISDSQITASNQGDRNWMPENIRLVTSRTGWALPPSPHPYINEWLQVDLGDEKIVRGVIIQGGKHRENKVFMRKFKIAYSNNGSDWKMIMDDSKRKAKSFEGNNNYDTPELRAFTPLSTRFIRIYPERATHSGLGLRMELLGCEVEVPTAGPTTPNGNPVDECDDDQANCHSGTGDDFQLTGGTTVLATEKPTIIDSTIQSEFPTYGFNCEFGWGSHKTFCHWEHDSHAQLRWRVLTSKTGPIQDHTGDGNFIYSQADENQKGKVARLVSPVVYSQSSAHCMTFWYHMSGSHVGTLRVKLHYQKPEEYDQLVWMVVGHQGDHWKEGRVLLHKSLKLYQVIFEGEIGKGNLGGIAVDDISINNHIPQEDCAKPTDLDKKNTEIKIDETGSTPGYEEGKGDKNISRKPGNVLKTLDPILITIIAMSALGVLLGAVCGVVLYCACWHNGMSERNLSALENYNFELVDGVKLKKDKLNPQSNYSEA
# Columns and labels:
# Assay in all cases: glycan array binding signal (z-score within array); higher = stronger binding
# Settings in all cases: glycan notation: IUPAC condensed, linker removed
# [1] = target: Fuc(a1-2)Gal(b1-4)GlcNAc(b1-2)Man(a1-3)[Fuc(a1-2)Gal(b1-4)GlcNAc(b1-2)Man(a1-6)]Man(b1-4)GlcNAc(b1-4)GlcNAc
# Procedure, shortened: (§1)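 Arrays were curated from the Consortium for Functional Glycomics database, 3228 in total, and kept only where the protein sequence was available. Binding is expressed as a within-array Z-score. This score was averaged across arrays of the same protein sequence at different concentrations or buffers and across linkers, and negative values can be read as non-binding.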
# [2] = target: Fuc(a1-2)Gal(b1-4)[Fuc(a1-3)]GlcNAc(b1-2)Man(a1-3)[Fuc(a1-2)Gal(b1-4)[Fuc(a1-3)]GlcNAc(b1-2)Man(a1-6)]Man(b1-4)GlcNAc(b1-4)GlcNAc
# Procedure, shortened: as §1
# Fuc(a1-2)[Gal(a1-3)]Gal = target: Fuc(a1-2)[Gal(a1-3)]Gal
# Procedure, shortened: as §1
# [3] = target: Fuc(a1-2)[Gal(a1-3)]Gal(b1-4)GlcNAc(b1-2)Man(a1-3)[Fuc(a1-2)[Gal(a1-3)]Gal(b1-4)GlcNAc(b1-2)Man(a1-6)]Man(b1-4)GlcNAc(b1-4)GlcNAc
# Procedure, shortened: as §1
# [4] = target: Fuc(a1-2)[GalNAc(a1-3)]Gal(b1-4)GlcNAc(b1-2)Man(a1-3)[GalNAc(a1-3)[Fuc(a1-2)]Gal(b1-4)GlcNAc(b1-2)Man(a1-6)]Man(b1-4)GlcNAc(b1-4)GlcNAc
# Procedure, shortened: as §1
# [5] = target: Fuc(a1-2)[GalNAc(a1-3)]Gal(b1-4)GlcNAc(b1-3)Gal(b1-4)GlcNAc
# Procedure, shortened: as §1
# [6] = target: Fuc(a1-3)[Gal(b1-4)]GlcNAc(b1-2)Man(a1-6)[Gal(b1-4)GlcNAc(b1-2)Man(a1-3)]Man(b1-4)GlcNAc(b1-4)GlcNAc
# Procedure, shortened: as §1
# [7] = target: Fuc(a1-3)[Gal(b1-4)]GlcNAc6S
# Procedure, shortened: as §1
# [8] = target: Fuc(a1-3)[Gal3S(b1-4)]GlcNAc
# Procedure, shortened: as §1
# [9] = target: Gal(a1-3)Gal(b1-4)[Fuc(a1-3)]GlcNAc(b1-2)Man(a1-3)[Gal(a1-3)Gal(b1-4)[Fuc(a1-3)]GlcNAc(b1-2)Man(a1-6)]Man(b1-4)GlcNAc(b1-4)GlcNAc
# Procedure, shortened: as §1
# Gal(a1-4)Gal(b1-4)GlcNAc = target: Gal(a1-4)Gal(b1-4)GlcNAc
# Procedure, shortened: as §1
# Gal(b1-2)Gal = target: Gal(b1-2)Gal
# Procedure, shortened: as §1
# [10] = target: Gal(b1-3)GlcNAc(b1-2)Man(a1-3)[Gal(b1-3)GlcNAc(b1-2)Man(a1-6)]Man(b1-4)GlcNAc(b1-4)GlcNAc
# Procedure, shortened: as §1
# [11] = target: Gal(b1-3)[Neu5Ac(b2-6)]GalNAc
# Procedure, shortened: as §1
# [12] = target: Gal(b1-4)GalNAc(a1-3)[Fuc(a1-2)]Gal(b1-4)GlcNAc
# Procedure, shortened: as §1
# GlcA(b1-6)Gal = target: GlcA(b1-6)Gal
# Procedure, shortened: as §1
# [13] = target: GlcNAc(a1-4)Gal(b1-4)GlcNAc(b1-3)Gal(b1-4)[Fuc(a1-3)]GlcNAc(b1-3)Gal(b1-4)[Fuc(a1-3)]GlcNAc
# Procedure, shortened: as §1
# [14] = target: Neu5Ac(a2-3)Gal(b1-3)GalNAc
# Procedure, shortened: as §1
# [15] = target: Neu5Ac(a2-3)Gal(b1-3)GalNAc6S
# Procedure, shortened: as §1
# [16] = target: Neu5Ac(a2-3)Gal(b1-3)GlcNAc
# Procedure, shortened: as §1
# [17] = target: Neu5Ac(a2-3)Gal(b1-3)GlcNAc6S
# Procedure, shortened: as §1
# [18] = target: Neu5Ac(a2-3)Gal(b1-3)[Fuc(a1-4)]GlcNAc(b1-3)Gal(b1-4)[Fuc(a1-3)]GlcNAc
# Procedure, shortened: as §1
# [19] = target: Neu5Ac(a2-3)Gal(b1-4)GlcNAc(b1-3)Gal(b1-4)GlcNAc(b1-3)Gal(b1-4)GlcNAc
# Procedure, shortened: as §1
# [20] = target: Neu5Ac(a2-3)Gal(b1-4)[Fuc(a1-3)]GlcNAc(b1-6)[Gal(b1-3)]GalNAc
# Procedure, shortened: as §1
# [21] = target: Neu5Ac(a2-3)Gal(b1-4)[Fuc(a1-3)]GlcNAc(b1-6)[Neu5Ac(a2-3)Gal(b1-3)]GalNAc
# Procedure, shortened: as §1
# Neu5Ac(a2-3)GalNAc = target: Neu5Ac(a2-3)GalNAc
# Procedure, shortened: as §1
# [22] = target: Neu5Ac(a2-6)Gal(b1-4)GlcNAc(b1-2)Man(a1-3)Man(b1-4)GlcNAc(b1-4)GlcNAc
# Procedure, shortened: as §1
# [23] = target: Neu5Ac(a2-6)Gal(b1-4)GlcNAc6S
# Procedure, shortened: as §1
# [24] = target: Neu5Ac(b2-6)Gal(b1-4)GlcNAc
# Procedure, shortened: as §1
# Neu5Gc(a2-3)Gal(b1-4)Glc = target: Neu5Gc(a2-3)Gal(b1-4)Glc
# Procedure, shortened: as §1
binder,measurement,setting,value
B1,glycan array binding signal (z-score),[1],7.46
same,glycan array binding signal (z-score),[2],2.97
same,glycan array binding signal (z-score),Fuc(a1-2)[Gal(a1-3)]Gal,-0.352
same,glycan array binding signal (z-score),[3],7.21
same,glycan array binding signal (z-score),[4],5.38
same,glycan array binding signal (z-score),[5],-0.035
same,glycan array binding signal (z-score),[6],-0.363
same,glycan array binding signal (z-score),[7],0.233
same,glycan array binding signal (z-score),[8],-0.201
same,glycan array binding signal (z-score),[9],4.58
same,glycan array binding signal (z-score),Gal(a1-4)Gal(b1-4)GlcNAc,-0.229
same,glycan array binding signal (z-score),Gal(b1-2)Gal,-0.273
same,glycan array binding signal (z-score),[10],-0.258
same,glycan array binding signal (z-score),[11],-0.235
same,glycan array binding signal (z-score),[12],0.018
same,glycan array binding signal (z-score),GlcA(b1-6)Gal,-0.148
same,glycan array binding signal (z-score),[13],2.61
same,glycan array binding signal (z-score),[14],-0.323
same,glycan array binding signal (z-score),[15],-0.301
same,glycan array binding signal (z-score),[16],-0.274
same,glycan array binding signal (z-score),[17],-0.371
same,glycan array binding signal (z-score),[18],0.102
same,glycan array binding signal (z-score),[19],-0.331
same,glycan array binding signal (z-score),[20],8.12
same,glycan array binding signal (z-score),[21],4.25
same,glycan array binding signal (z-score),Neu5Ac(a2-3)GalNAc,-0.28
same,glycan array binding signal (z-score),[22],-0.309
same,glycan array binding signal (z-score),[23],-0.311
same,glycan array binding signal (z-score),[24],-0.253
same,glycan array binding signal (z-score),Neu5Gc(a2-3)Gal(b1-4)Glc,-0.189
